Test results from PubChem BioAssay AID1159580 (chemical genetic matrix, 2015).
The whole screen tested about 5,500 compounds, of which about 2,000 (36%) were called active. Another 18% or so got no clear call; they are omitted. The list shows a part of the results. A number with no mark means an inactive call. No stated cut-off is given here; in the data, active means normalized growth mostly below about 0.91 (no sharp cut-off); inconclusive means no clear call, values can overlap the other calls; inactive means mostly above about 0.92.

Assay: chemical genetic growth profiling, strain panel (AID 1159580);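 further: tested at 20 µM; growth read once vehicle control cultures reached saturation at 30 °C; 1 = growth at the plate median or of vehicle wells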
Conditions: S. cerevisiae deletion strains, growth OD
[1] = locus YAL040C, strain CLN3, stronger effect = lower value
[2] = locus YCL061C, strain MRC1 (second series), stronger effect = lower value
[3] = locus YDR363W, strain ESC2, stronger effect = lower value
[4] = locus YER002W, strain NOP16, stronger effect = lower value
[5] = locus YGR229C, strain SMI1, stronger effect = lower value
[6] = locus YJR075W, strain HOC1, stronger effect = lower value
[7] = locus YMR307W, strain GAS1, stronger effect = lower value
[8] = locus YNL153C, strain GIM3, stronger effect = lower value
[9] = locus YNL175C, strain NOP13, stronger effect = lower value
[10] = locus YNL197C, strain WHI3, stronger effect = lower value
[11] = locus YNL224C, strain SQS1, stronger effect = lower value
[12] = locus YOR083W, strain WHI5 (second series), stronger effect = lower value
[13] = locus YPL055C, strain LGE1, stronger effect = lower value
[14] = locus YPL241C, strain CIN2, stronger effect = lower value

SMILES	normalized growth [1]	normalized growth [2]	normalized growth [3]	normalized growth [4]	normalized growth (locus YGR078C, strain PAC10, stronger effect = lower value)	normalized growth [5]	normalized growth [6]	normalized growth (locus YMR263W, strain SAP30, stronger effect = lower value)	normalized growth [7]	normalized growth [8]	normalized growth [9]	normalized growth [10]	normalized growth [11]	normalized growth [12]	normalized growth [13]	normalized growth [14]	normalized growth (locus YDR150W, strain NUM1, stronger effect = lower value)	normalized growth (locus YNL322C, strain KRE1, stronger effect = lower value)
C#C[C@]1(O)CC[C@H]2[C@@H]3CCC4=Cc5oncc5CC4(C)[C@H]3CCC21C (some centres not stated)	0.943	1	1.02	0.949	0.948	1.02	1	1	0.988	0.917	0.917	0.921	0.934	0.99	1.02	1		
C[C@]12Cc3cn4c(nc3C=C1CCC1C2CC[C@@]2(C)[C@H]1CC[C@@]2(O)C#N)nc1ccccc14 (some centres not stated)	0.88 (active)	0.99	0.975	0.264 (active)		0.937	0.963		0.936	0.63 (active)	0.229 (active)	0.911	0.799 (active)	0.852 (active)	0.966	0.996	1	0.938
